Assay outcomes as filed in PubChem BioAssay.
VACV Venus inh: inhibitors of vaccinia virus (Venus reporter) | Vaccinia virus Venus reporter expression, fluorescence | Potency, µM (top dose mostly 36.5 µM), actives largely listed as inhibitors | hit rate 0.46% among 330,000 | AID 720580; calls by dose curve; tested in A549 cells; note: nearly all actives have a fitted effect of over 30% in size
HCMV inh: inhibitors of human cytomegalovirus; HFF cells, HCMV-luciferase reporter, 72 h; hits give low values; activity change, negative = inhibition, % at 57.5 µM; hit rate 4.5% among 410,000; in the data active = activity change below about -60%; inconclusive = no clear call, values can overlap the other calls; inactive = above about -39%
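Two-dose cell screen: HFF monolayers treated with compounds and infected with luciferase-expressing HCMV at 1 PFU/cell, 72 h at 37C, then lysed for luciferase measurement.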
VACV mCherry inh: inhibitors of vaccinia virus infection (mCherry reporter signal); Vaccinia virus mCherry reporter infection, fluorescence; hit rate 0.63% among 310,000; Potency, µM (doses to about 36.5 µM), usual class: inhibitors; calls by dose curve; tested in A549 cells; note: nearly all actives have a fitted effect of over 35% in size
Sm TGR inh: S. mansoni TGR enzyme inhibition; Q962Y6; purified TGR, DTNB reduction, TNB absorbance 405 nm; Potency, µM (highest dose often 114 µM), usual class: inhibitors; hit rate 3% among 360,000; AID 485364; note: nearly all actives have a fitted effect of over 60% in size
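Kinetic colorimetric format: TGR-catalysed, NADPH-driven DTNB reduction monitored via TNB absorbance. Enzyme dispensed at 20 nM; compound exposure 15 min at room temperature before reaction start.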
HCV inhibitor: inhibitors of hepatitis C virus infection; Potency, µM (doses to about 41.8 µM), actives largely listed as inhibitors; Huh7.5.1 HCVcc-Cre infection, luciferase reporter, 44 h; hit rate 3.4% among 340,000
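Infectious HCVcc-Cre (~0.5 moi) was added to cells just after compound, with cells seeded 4 h earlier at 1,000 per well. Luciferase activity after 44 h culture reported infection; substrate was incubated 15 min at room temperature before reading.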
FMDV antiviral: foot and mouth disease virus antiviral activity | FMDV antiviral cell-based qHTS | hit rate 1.2% among 410,000 | Potency, µM (doses to about 57.9 µM), actives largely listed as inhibitors; calls by dose curve; tested in HEK293T cells; note: read-out not given here; nearly all actives have a fitted effect of over 45% in size
Large screens that a line does not name were inactive. An excerpt weighted towards active compounds, which were near 9.3% of everything screened. Unless noted, calls come from the whole dose curve; as a rule, active = well fitted curve in the direction sought with a large enough effect; inconclusive = small, poorly fitted or top-dose-only effect, or another doubt; inactive = no such curve, though single readings can be large; an effect the other way counts as inactive or inconclusive.

COc1ccc(C)cc1NC(=O)c1nn(C)c(C(=O)Nc2cc(C)ccc2OC)c1[N+](=O)[O-]	none (no result: VACV Venus inh, VACV mCherry inh)
O=C(NCc1nnc(SCC(=O)N2CCCCC2)o1)c1ccc(F)cc1	HCMV inh -85
COc1ccc(C(=O)NC(=S)Nc2ccc(CN3CCOCC3)cc2)cc1OC	Sm TGR inh 20µM, FMDV antiviral inconclusive (no result: VACV Venus inh, VACV mCherry inh)
COc1ccccc1/C=C/CN1CCN(Cc2ccc(F)cc2)C(CCO)C1 (centres undefined)	none
COc1ccc(CN(C)CC(O)COc2ccc(C(=O)c3ccccc3)cc2)c(OC)c1OC (centres undefined)	HCV inhibitor inconclusive
O=C(CCCc1c[nH]c2ccccc12)Nc1ncccc1O	HCMV inh -88 (no result: VACV Venus inh, VACV mCherry inh)
c1ccc(-c2cnn3c(-c4ccccc4)c(-c4ccccc4)nc3n2)cc1	HCV inhibitor inconclusive
CCn1cnc2cc(NC(=O)c3ccco3)ccc21	none (no result: VACV Venus inh, VACV mCherry inh)
Cc1cc(C(=O)COC(=O)c2cc(Cl)c(O)c(Cl)c2)c(C)n1C	Sm TGR inh 50µM (no result: VACV Venus inh, VACV mCherry inh)
COc1ccc(-c2nc(CS(=O)CC(=O)NCc3ccco3)c(C)o2)cc1OC (centres undefined)	Sm TGR inh inconclusive
CC(C)CN(CC(C)C)C1=N/C(=C\c2ccco2)C(=O)N1c1ccccc1	Sm TGR inh 6.31µM (no result: VACV mCherry inh)
COc1ccc(NC(=S)N(CCCN2CCOCC2)Cc2ccccn2)cc1	none
O=C(NNS(=O)(=O)c1ccc2ccccc2c1)C1CCN(Cc2ccccc2)CC1	HCMV inh -107
COc1ccc(/C=C/C(=O)Nc2nc(N)n(-c3ccccc3)n2)cc1	none
CC(=O)Nc1ccc(Nc2cc(-c3ccccc3)nc3ncnn23)cc1	none
CC(C)(C)N1CC(C(=O)Nc2ccc(S(=O)(=O)N3CCCCC3)cc2)CC1=O (centres undefined)	HCMV inh inconclusive
CCN(CC)C(=O)C(=O)c1cn(CC(=O)N2CCc3ccccc3C2)c2ccccc12	HCMV inh inconclusive, Sm TGR inh 44.7µM
COc1ccc(/C=C/C(=O)c2ccc(O)cc2)cc1CN1CCOCC1	VACV Venus inh inconclusive, HCMV inh inconclusive, VACV mCherry inh inconclusive, FMDV antiviral inconclusive
COc1cc(C(=S)N2CCOCC2)cc(OC)c1OC(=O)c1ccc(F)cc1	HCV inhibitor inconclusive
O=C(NCC(=O)N1CCc2ccccc2C1)c1ccc(Cl)cc1Cl	none
COc1c(C(O)CC(C)C)ccc2c1C(=O)OCc1cc(C)cc(O)c1O2 (centres undefined)	Sm TGR inh inconclusive, HCV inhibitor 2.2µM, FMDV antiviral inconclusive
CCCCOc1ccc(C(=O)OCC(=O)NC2CCCC2)cc1	HCMV inh -100
CCCOc1ccc(/C=N/NC(=S)Nc2ccccc2[N+](=O)[O-])c(O)c1	VACV Venus inh inconclusive, HCMV inh -101, VACV mCherry inh 2.8µM, HCV inhibitor inconclusive, FMDV antiviral inconclusive
O=C(C1CCCN(S(=O)(=O)c2ccc(Br)s2)C1)N1CCN(c2ccccc2)CC1 (centres undefined)	HCV inhibitor 10µM, FMDV antiviral inconclusive
CCCC1=Nc2cc(C(=O)NCCCOC(C)C)ccc2Sc2ccccc21	HCMV inh inconclusive, HCV inhibitor inconclusive (no result: VACV Venus inh, VACV mCherry inh)
CN1CC(C(=O)O)Cc2c1ccc1ccccc21 (centres undefined)	VACV mCherry inh inconclusive, Sm TGR inh 20µM
CC(C)CCNC(=O)C(=O)Nc1ccc2c(c1)N(S(=O)(=O)c1cccs1)CCC2	VACV Venus inh inconclusive, VACV mCherry inh inconclusive, HCV inhibitor inconclusive
COc1ccccc1N1CCN(C(=O)CSc2nc(-c3ccco3)cc(C(F)(F)F)n2)CC1	Sm TGR inh 35µM, HCV inhibitor inconclusive, FMDV antiviral inconclusive
c1csc(-c2nc3ccccn3c2NC2CCCCC2)c1	FMDV antiviral inconclusive
Cc1ccccc1N1CC(O)(c2cccs2)[N+]2=C1CCCC2 (centres undefined)	HCMV inh -60, HCV inhibitor inconclusive
CC(C)C(=O)N1CCC(c2nc(-c3ccc(S(=O)(=O)N4CCCC4)cc3)no2)CC1	HCMV inh -73, HCV inhibitor inconclusive
